Test results taken from PubChem BioAssay (EPA / NIEHS).
Results filed as inconclusive are left out. Active and inactive are the calls of the source. How the source made its calls: active means hit-call score of the fitted dose curve at least 0.9, where 1 is the maximum; inconclusive means response in the unintended direction; inactive means score below 0.9.

These compounds were tested on ABC Transporter (ABCB11), ABCB11 (gene 8647) (assay: CLD_ABCB11_48hr: CellzDirect (CLD) Gene Expression Assay for ABC Transporter (ABCB11) at 48 hours (AID 2283697)).
Procedure: CLD_48hr is a cell-based, multiplexed-readout assay that uses hepatocyte, a human liver primary cell, with measurements taken at 48 hours after chemical dosing in a 96-well plate.CLD_ABCB11_48hr is one of 16 assay component(s) measured or calculated from the CLD_48hr assay. It is designed to make measurements of mRNA induction, a form of inducible reporter, as detected with chemiluminescence signals by Quantitative Nuclease Protection Assay (qNPA) technology.Data from the assay component CLD_ABCB11_48hr was analyzed at the endpoint, CLD_ABCB11_48hr, in the positive analysis fitting direction relative to DMSO as the negative control and baseline of activity. Using a type of inducible reporter, gain-of-signal activity can be used to understand changes in the reporter gene as they relate to the gene ABCB11. Furthermore, this assay endpoint can be referred to as a primary readout. To generalize the intended target to other relatable targets, this assay endpoint is annotated to the transporter intended target family, where subfamily is ABC transporter.
Human hepatocyte cultures were treated daily for two consecutive days with fresh dosing solutions containing appropriate concentrations of the 320 ToxCast chemicals (chemical identities were blinded to CellzDirect and other ToxCast collaborators), vehicle control (0.2% DMSO), and positive control inducers as summarized in Table 1. Due to the large number of treatment groups and chemicals examined, the ToxCast chemicals were divided into two groups (spanning two independent cultures of hepatocytes from separate donor preparations (Hu778: ToxCast plates 1 and 2; Hu776: ToxCast plates 3 and 4). Each preparation of human hepatocyte cultures was treated with respective vehicle control, medium only control, set of six positive controls/reference chemicals for the five hepatic receptor pathways, and a subset of eight of the ToxCast chemicals (indoxacarb, pyrithiobac-sodium, norflurazon, cyhalofop-butyl, methomyl, thiram, acetochlor, and propiconazole). These replicate data, coupled with internal replicates designed within the blinded ToxCast chemical library, provided additional data to evaluate interindividual differences between hepatocyte preparations and their potential impact on chemical profiles.Cell morphology and integrity were evaluated using phase-contrast microscopy as an indicator of hepatocyte cell health (Tyson & Green, 1987). Cultures for each treatment group (i.e., media, vehicle [0.2% DMSO], positive control inducers [multiple concentrations], and the ToxCast chemicals [multiple concentrations]) were observed and cell morphology was assessed relative to vehicle control cultures at each harvest time point (0, 6, 24, or 48 h). […] Images were evaluated at the conclusion of the study to assess changes in cell integrity and account for the effects of chemical exposure on uncharacteristic changes in concentration-dependent gene expression profiles. The results from these determinations of apparent cytotoxicity were annotated (yes/no) alongside the corresponding qNPA data for reference.At the conclusion of each treatment period, hepatocyte cultures (96-well) were washed with 1 volume of HBSS, lysed by addition of 25 ul ArrayPlate lysis buffer (HTG, Tucson, AZ), and 70 ul/well of Denaturation Oil, denatured by incubation at 95C for 10 min, and frozen at approximately -70C until analysis by nuclease protection assay (qNPA) (Roberts et al., 2007). For qNPA analysis, cell lysates were thawed at 50C for approximately 30 min, qNPA probes were added, and samples were incubated at 95C for 10 min to begin the detection process by denaturing the target RNA, dissociating the duplexes and secondary structure hybridization. At the conclusion of the hybridization period, S1 nuclease reagent was added to each sample to digest all nonprotected nucleotides at 50C for 60-90 min. […]

SMILES	outcome
COP(=S)(OC)SCn1nnc2ccccc2c1=O	inactive
N#CN=C1SCCN1Cc1ccc(Cl)nc1	inactive
COc1ccc(-c2ccccc2)cc1NNC(=O)OC(C)C	inactive
COC(=O)NS(=O)(=O)c1ccc(N)cc1	inactive
CCOP(=O)(OCC)Oc1nc(Cl)c(Cl)cc1Cl	inactive
O=C(O)c1c(Cl)ccc2cc(Cl)cnc12	inactive
O=c1n(Cl)c(=O)n(Cl)c(=O)n1Cl	inactive
CS(=O)(=O)c1ccc(C(=O)C2C(=O)CCCC2=O)c([N+](=O)[O-])c1	inactive
O=C1C2CC=CCC2C(=O)N1SC(Cl)(Cl)Cl (stereo not given)	inactive
Cc1nc(N(C)C)nc(OC(=O)N(C)C)c1C	inactive
Clc1nc(Cl)nc(Nc2ccccc2Cl)n1	inactive
Nc1c(Cl)c(F)nc(OCC(=O)O)c1Cl	inactive
C=C(C)CN(CC)c1c([N+](=O)[O-])cc(C(F)(F)F)cc1[N+](=O)[O-]	inactive
COC(=O)NC(=S)Nc1ccccc1NC(=S)NC(=O)OC	inactive
COP(=O)(OC)O/C(C)=C/C(=O)N(C)C	inactive
COCc1cnc(C2=NC(C)(C(C)C)C(=O)N2)c(C(=O)O)c1 (stereo not given)	inactive
CC(C)C1(C)N=C(c2ncccc2C(=O)O)NC1=O (stereo not given)	inactive
CCOc1nc(C(Cl)(Cl)Cl)ns1	inactive
OC(c1ccc(Cl)cc1)(c1ccc(Cl)cc1)C(Cl)(Cl)Cl	inactive
CCCC(=NOCC)C1=C(O)CC(CC(C)SCC)CC1=O (stereo not given)	inactive
COCC(C)N(C(=O)CCl)c1c(C)csc1C (stereo not given)	inactive
COc1cc(OC)nc(NC(=O)NS(=O)(=O)c2ncccc2OCC(F)(F)F)n1	inactive
O=P(O)(O)CCCl	inactive
CO/N=C(/C1=NOCCO1)c1ccccc1Oc1ncnc(Oc2ccccc2Cl)c1F	inactive
CCNC(=O)NC(=O)C(C#N)=NOC	inactive
